PubChem BioAssay AID493085 (Broad Institute, 2011)
About 360 (15%) of roughly 2,400 compounds were called active. Not shown: some 5% with an inconclusive outcome.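 How the source made its calls: active means falling-signal curve with half-maximal concentration at or below ten times the top tested dose; inconclusive means flat fit at 30 to 70% inhibition, or poor fit; inactive means signal rise, flat within 30%, or potency beyond limit.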 Not all results are given here. Measured potencies and affinities stand elsewhere.

Experiment: dox-induced RFP signal loss in R4-3T3 cells – cell-based, NIH3T3 R4, HSE-GFP and Tet-On RFP, cherry-pick, set 3, dose response (AID 493085);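 further: cells heat shocked 2 h at 42 °C with doxycycline to induce reporters; 0% = neutral control wells and -100% = didemnin B control at 400 nM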
Conditions: NIH3T3 R4 HSE-GFP/Tet-RFP reporter, fluorescence, 48 h; series mostly up to 19.5 µM; activity change, negative = inhibition: at the top concentration

Activity change, negative = inhibition, inactive:
c1ccc(-c2nn[nH]n2)nc1 0.524%
O=C(CCCNC(=O)/C(=C\c1ccccc1F)NC(=O)c1ccccc1)OCc1ccccc1 12.5%
COc1ccccc1NS(=O)(=O)c1ccc(C)c(C(N)=O)c1 2.29%
COc1ccc(C)cc1S(=O)(=O)Nc1cc2c3c(c1)CCC(=O)N3CCC2 4.91%
CN(C)c1ccc(-c2nc3n(n2)C(c2cccnc2)C2=C(CC(C)(C)CC2=O)N3)cc1 (centres undefined) 8.15%
CCCn1c2ccccc2c2nnc(SCc3[nH]c(=O)[nH]c3C(=O)CCCCC(=O)OCC)nc21 -4.05%
CC(=O)NC(c1ccc(C)cc1)c1cc(Cl)c2cccnc2c1O (centres undefined) 9.24%
Cc1cccc(NCc2ccc(O)c3ncccc23)c1C -5.05%
Oc1c(CN2CCOCC2)cc(COCc2ccccc2)c2cccnc12 94.7%
Cn1ncc([N+](=O)[O-])c1C(=O)Nc1ccccc1Cl -12.2%
CCN1C(=O)C(CC(=O)Nc2ccc(OC)cc2)N(Cc2ccc3c(c2)OCO3)C1=S (centres undefined) -0.998%
Cc1cc(N=Nc2ccc(Cl)cc2)cc(CN2CCCC2)c1O -0.088%
COc1ccc(C(=O)NC(=S)N2CCNC(=O)C2CC(=O)OC(C)C)cc1 (centres undefined) -8.04%
CCOC(=O)c1c(C)[nH]c(C(=O)COC(=O)C2=NNC(=O)CC2)c1C 9.83%
O=C(O)c1cc(S(=O)(=O)N(Cc2ccccc2)c2ccccc2Cl)ccc1Cl -9.49%
O=C(Nc1cccnc1)c1coc(=O)c2ccccc12 0.689%
CC(C)c1ccc(NC2(C#N)C(=O)Nc3ccccc32)cc1 (centres undefined) -4.73%
O=C1SCC(c2ccccc2)=NN1Cc1ccccc1 5.45%
CCOc1ccc(NCc2nnc(SCC(=O)Nc3cc(C)on3)n2-c2ccc(OC)cc2)cc1 2.07%
CCOc1ccc(-n2c(O)c(/C=N/Nc3nnc(C)c(=O)[nH]3)c3ccccc3c2=O)cc1 3.96%
CCOC(=O)c1cccc(NC(=O)CCS(=O)(=O)c2ccc(Br)s2)c1 -1.87%
CC(OC(=O)CN1C(=O)c2ccccc2C1=O)C(=O)NC1CCCCC1C (centres undefined) 15.5%
COC1CCCN(C(=O)c2ccc(OC3CCN(CCc4ccccc4)CC3)cc2)C1 (centres undefined) -0.07%
O=C(CCN1C(=O)/C(=C/c2ccc(F)cc2)SC1=S)NCCCn1ccnc1 -9.6%
Cn1nc(N)c2c(-c3ccccc3)c(C#N)c(N)nc21 7.3%
Cc1c(NC(=O)C2CC(c3ccc(F)cc3)=NO2)c(=O)n(-c2ccccc2)n1C (centres undefined) -8.64%
Cc1ccc(N=C2NC(=O)/C(=C\c3cccs3)S2)cc1C 9.6%
O=C(NCc1ccccc1C(F)(F)F)C12CN(Cc3ccccc3)CC1C(c1ccc([N+](=O)[O-])cc1)=NO2 (centres undefined) 3.54%
COC(=O)c1cc(S(=O)(=O)NCc2ccc(F)cc2)cn1C -5.9%
COc1ccc(CNC(=O)CCCNC(=O)c2ccc(Cl)cc2)cc1OC -0.28%
Cc1ccc(C(=O)O/N=C(\N)c2ccccn2)c(C)c1 6.48%
CC(C)(C)C(=O)Nc1ccc(-c2cc3cc(Cl)ccc3o2)cc1 -1.75%
CC1CCN(S(=O)(=O)c2ccc(C(=O)Nc3nnc(-c4ccccn4)o3)cc2)CC1 -7.08%
CCS(=O)(=O)c1ncc(Cl)c(C(=O)Nc2ccc(C)cc2)n1 11.8%
CN1CCN(S(=O)(=O)c2ccc(Oc3ccc(F)c(Cl)c3)nc2)CC1 -5.99%
CCc1ccc(OC(C)C(=O)N(Cc2ccco2)C2CCS(=O)(=O)C2)cc1 (centres undefined) -7.01%
Cc1ncc([N+](=O)[O-])n1CC(=O)Nc1ccc(F)cc1 8.57%
O=C(Cn1nc(-c2ccc(Cl)cc2)ccc1=O)NCC1CCCO1 (centres undefined) -3.51%
Cc1cc(Nc2cccc(Cl)c2)nc(-c2ccccc2O)n1 6.37%
O=C(O)c1cccc(Nc2ccnc(Nc3cccc(C(=O)O)c3)n2)c1 -10.5%
CCOc1cc(CNCC2CCCN2CC)cc(Cl)c1OC (centres undefined) 13.6%
COc1ccc(-c2cn(-c3ccccc3)nc2CO)cc1 -5.57%
Cn1ccnc1C1CCCCN1C(=O)c1cc(COc2ccc(F)cc2Cl)on1 (centres undefined) -6.6%
Cc1cc(=O)n2[nH]c(=O)c(N=Nc3ccccc3)c2[nH]1 4.62%
CN(C)c1ccc(C(=S)Nc2ccccc2)cc1 0.39%
CN(C)c1ccc(/C=N/NC(=O)C2COc3ccccc3O2)o1 (centres undefined) 48.8%
Cc1ccc(Cl)cc1NC(=O)C1COc2ccccc2O1 (centres undefined) -0.583%
Cc1ccc(O)c(/C=N/NC(=O)CN2CCCC2)c1 0.931%
NCCCC[C@@H](C(=O)N1CCNCC1)n1cc([C@@H](N)CO)nn1 5.14%
COc1ccc(C(=O)c2c[nH]cc2-c2ccccc2)cc1 -2.31%
COc1ccc(OC)c(C(=O)c2ccc(C(=O)O)cc2)c1 2.81%
Cc1cn2c(nc(=O)c3cccnc32)s1 -0.559%
Cc1ccc(S(=O)(=O)N2CCC(C)CC2)cc1[N+](=O)[O-] -4.18%
COc1ccc(C(=O)N/C(=C\c2cccs2)c2nc3ccccc3[nH]2)cc1OC 3.93%
C=CCc1c(C)nc2c(-c3ccccc3)cnn2c1N1CCOCC1 2.27%
Cn1c(N2CCOCC2)nc(-c2ccccc2)c1-c1ccccc1 -9.58%
C=CCn1c(C)cc(C(=O)COC(=O)CNC(=O)c2ccccc2)c1C -5.09%
CNC(=O)COC(=O)c1ccccc1C(=O)c1ccc(Cl)c([N+](=O)[O-])c1 5.21%
O=C(COC(=O)c1cc[n+]([O-])cc1)Nc1cccc(Cl)c1Cl 0.417%
CC(C)(C)c1ccc(/C=C(\C#N)C(=O)Nc2ccccn2)cc1 -4.51%
COc1cc(C(C(=O)NCc2ccccc2)N(Cc2ccco2)C(=O)c2cnccn2)cc(OC)c1OC (centres undefined) -12.3%
COc1ccc2cc3c(N)nn(C(=O)Cc4c[nH]c5ccccc45)c3nc2c1 -34.1%
CSc1cccc(NC(=S)N2CCC(N(C)C3CCCC3)CC2)c1 0.463%
CS(=O)(=O)c1ccc(NC(=O)c2ccc3c(c2)S(=O)(=O)N=C2CCCCCN23)cc1 -1.06%
CCN(C(=O)COC(=O)/C=C/c1ccccc1)C1CCCCC1 4.41%
Cc1cccc(N(Cc2ccccc2)C(=O)CCl)c1 29.4%
COc1ccccc1NC(=O)[C@H](COCc1ccccc1)NC(=O)OC(C)(C)C -5.58%
CCn1c(SCC(=O)N(C)C2CCS(=O)(=O)C2)nnc1-c1cccs1 (centres undefined) 10.8%
CN(C(=O)CCNC(=O)Cn1cnc2ccccc2c1=O)c1ccccc1F -8.21%
